Laboratory results published in PubChem BioAssay.
Activity calls are given as the source filed them.

Legend:
[1] = compound effects on lung adenocarcinoma cell viability – A549, calcein-AM fluorescence, 48 h, basal, profiling panel (AID 1162); details: higher = more signal
[2] = compound effects on differentiated 3T3-L1 adipocyte viability – cell-based, 3T3-L1 adipocytes, calcein-AM fluorescence, 48 h, basal, profiling panel (AID 1163); details: 3T3-L1 adipocytes viability, higher = more signal
[3] = compound effects on hepatocellular carcinoma cell viability – HepG2, calcein-AM fluorescence, 48 h, basal, profiling panel (AID 1164); details: higher = more signal
[4] = compound effects on multiple myeloma cell viability – MM1S, calcein-AM fluorescence, 48 h, basal, profiling panel (AID 1165); details: higher = more signal;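 further: viability of MM1S multiple myeloma cells under basal unstimulated conditions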
[5] = calcein-AM signal in unstimulated myeloma cells – cell-based, calcein-AM fluorescence, 48 h, PK04 Diversity Set, profiling panel (AID 1166); details: RPMI8226 myeloma viability, higher = more signal;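 further: cells grown under basal conditions without added stimulus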
[6] = JC-1 mitochondrial signal, unstimulated HepG2 cells – cell-based, JC-1 fluorescence, 24 h, 100 nL compound, profiling panel (AID 1167); details: HepG2 mitochondrial potential, higher = more signal
[7] = JC-1 mitochondrial signal, unstimulated adipocytes – cell-based, JC-1 fluorescence, 3T3-L1 adipocytes, 24 h, 100 nL compound, profiling panel (AID 1168); details: JC-1 mitochondrial fluorescence, higher = more signal, called active from +8 up or from −8 down
[8] = JC-1 mitochondrial signal, unstimulated myeloma cells – cell-based, JC-1 fluorescence, RPMI8226, 24 h, 100 nL compound, profiling panel (AID 1169); details: JC-1 mitochondrial potential fluorescence, higher = more signal
[9] = JC-1 mitochondrial signal, unstimulated MM1S myeloma – cell-based, JC-1 fluorescence, 24 h, 100 nL compound, profiling panel (AID 1170); details: MM1S mitochondrial potential, higher = more signal
[10] = resazurin metabolic signal in A549 cells – cell-based, resazurin fluorescence, 24 h, PK04 Diversity Set, profiling panel (AID 1171); details: A549 viability, higher = more signal, called active from +8 up or from −8 down
Further: test concentration not given here.

Compound | z-score [1] | z-score [2] | z-score [3] | z-score [4] | z-score [5] | z-score [6] | z-score [7] | z-score [8] | z-score [9] | z-score [10]
CC(CO)N1C(=O)[C@@H]2C3C(=O)OCCC/C=C\[C@H]3OC23C=CCN(C(C)(C)C)C(=O)[C@@H]13 (stereo not given in full) | -0.241 | -0.557 | 0.775 | 1.41 | 0.995 | 0.285 | 0.521 (inactive) | -0.458 | -1.26 | -0.717 (inactive)
O=C1C2C=CC(C(O)CCc3ccccc3)N(Nc3ccccc3F)C2C(=O)N1c1ccccc1 (stereo not given) | -0.804 | 0.255 | -0.31 | 0.596 | -1.46 | -0.257 | 0.377 (inactive) | -0.448 | -0.515 | 0.387 (inactive)
C=C(CCCC)/C(=C/C[C@H](OC(=O)c1ccncc1)c1ccccc1OCCO)c1cnc2ccccc2c1 | 0.0262 | 0.091 | 0.0722 | -3.3 | -2.97 | 0.943 | -0.424 (inactive) | -0.716 | -0.705 | 0.89 (inactive)
CC(C)C(O)C1C=CC2C(=O)N(c3ccccc3)C(=O)C2N1Nc1ccc([N+](=O)[O-])cc1 (stereo not given) | -0.821 | -1.18 | 0.497 | 0.637 | -0.023 | -1.41 | -1.37 (inactive) | 0.766 | -1.07 | -0.397 (inactive)
COCCOC(=O)N1C(=O)[C@@]2(c3ccccc31)[C@H](c1ccc(O)cc1)N1[C@H](c3ccccc3)[C@H](c3ccccc3)OC(=O)[C@H]1[C@@H]2C(=O)Nc1nc2ccccc2s1 | 0.982 | 0.267 | 0.818 | -1.49 | -2.22 | -3.87 | -1.17 (inactive) | -0.883 | -1.21 | 0.185 (inactive)
COc1cc2c(cc1O)C(c1cccs1)N(C)CC2 (stereo not given) | -0.416 | -0.344 | 0.448 | 0.405 | 0.586 | -1.13 | -0.0427 (inactive) | -0.0651 | -1.06 | -0.568 (inactive)
CO[C@H]1O[C@H](CO)[C@@H](OC(=O)Nc2ccc(C(F)(F)F)cc2)[C@H](OC(=O)Nc2ccc3c(c2)OCO3)[C@@H]1OC(=O)Nc1ccc2c(c1)OCO2 | -0.903 | 0.102 | -1.81 | -3.42 | -3.51 | -1.62 | -0.855 (inactive) | -1.32 | -1.36 | -1.99 (inactive)
COCCOC(=O)N1C(=O)[C@@]2(c3cc(C#CCNC(N)=O)ccc31)[C@H](C(=O)N1CCN(c3ncccn3)CC1)[C@H]1C(=O)O[C@H](c3ccccc3)[C@H](c3ccccc3)N1[C@@H]2c1ccc(OCCO)cc1 | 0.572 | 0.148 | 0.548 | 0.63 | 0.287 | -2.07 | 1.6 (inactive) | -0.863 | -1.51 | -0.465 (inactive)
CCS[C@H]1[C@@H](C(=O)O)[C@H](c2ccc(C)cc2)N(S(=O)(=O)c2ccc(C)cc2)[C@@H]1CC | -0.408 | -0.507 | 1.36 | 0.412 | 0.458 | 0.922 | 0.337 (inactive) | 0.551 | -1.88 | -0.545 (inactive)
COc1ccc(C(O)C2C=CC3C(=O)N(Cc4ccccc4)C(=O)C3N2n2cnnc2)cc1OCc1ccccc1 (stereo not given) | 0.187 | 0.534 | -0.345 | 0.195 | -1.79 | -0.323 | -1.06 (inactive) | 0.593 | -0.882 | 0.18 (inactive)
CC(=O)n1cc(C(O)C2C=CC3C(=O)N(c4ccccc4)C(=O)C3N2Nc2ccc([N+](=O)[O-])cc2)c2ccccc21 (stereo not given) | -0.456 | -0.479 | -0.439 | -1.53 | -0.315 | -1.75 | -1.2 (inactive) | -0.412 | 0.0885 | -0.375 (inactive)
CCCC[C@H]1OB(O)C[C@H]2C1=C(COC)Cn1c(=O)n(-c3ccccc3)c(=O)n12 | 0.0913 | -0.21 | -0.136 | -1.16 | -0.657 | 0.0213 | -0.199 (inactive) | 0.454 | -0.73 | 0.921 (inactive)
O=C(NCCO)C1=C[C@H](Oc2ccccc2I)[C@@H](O)[C@H](N(Cc2ccco2)C(=O)Cc2ccccc2)C1 | -0.22 | 1.31 | -0.902 | 0.426 | -1.94 | -0.217 | -0.166 (inactive) | -0.084 | 0.559 | -1.35 (inactive)
O=C(OCc1ccccc1)C1=CCC2c3[nH]c4ccccc4c3C(=O)C1N2S(=O)(=O)c1ccccc1[N+](=O)[O-] (stereo not given) | -0.725 | -0.816 | -0.267 | -0.624 | -0.286 | -3.06 | -4.43 (inactive) | -1.14 | -3.28 | -0.311 (inactive)
CC(C)NC(=O)[C@@]1(C)c2ccccc2C(=O)N(Cc2cc(C(F)(F)F)cc(C(F)(F)F)c2)[C@H]1c1ccc(CO)cc1 | 1.25 | -0.562 | 0.481 | -0.137 | -0.825 | 0.718 | 0.468 (inactive) | -0.382 | -0.527 | -0.558 (inactive)
C[C@@]1([C@@H](NC(=O)c2ccc(-c3ccccc3)cc2)c2ccc(Cl)cc2)C[C@H]1C1CCCCC1 | -1.18 | -0.52 | -0.934 | -3.43 | -4.76 | -2.21 | -1.07 (inactive) | -0.902 | -2.73 | 0.602 (inactive)
COCCCNC(=O)[C@@H]1c2ccccc2C(=O)N(Cc2ccccc2Cl)[C@H]1c1ccc(CO)cc1 | 0.897 | -0.137 | 1.84 | 0.448 | 1.28 | 2.87 | 0.385 (inactive) | -0.21 | 0.418 | -0.028 (inactive)
C=CCOC(=O)[C@H]1[C@@H]2C(=O)O[C@@H](c3ccccc3)[C@@H](c3ccccc3)N2[C@@H](c2ccc(OCCOC(=O)[C@H]3C[C@H]4C(=O)N[C@@H](CCCC[N+](C)(C)C)C(=O)N4[C@H]3c3ccc(O)cc3)cc2)[C@]12C(=O)Nc1ccc(I)cc12 | 0.191 | -0.113 | 0.837 | -0.233 | -0.661 | 0.239 | -0.672 (inactive) | 0.0674 | 0.17 | -0.0807 (inactive)
C=C[C@H](OC)[C@@H](OC(=O)Nc1ccc(OC)cc1)c1ccc(O)c(F)c1 | -0.766 | -0.501 | -0.322 | -2.06 | -2.88 | -2.39 | 0.313 (inactive) | -0.538 | -0.933 | -0.596 (inactive)
CC(C)[Si]1(C(C)C)O[C@@H](c2ccccc2)c2cc(-c3ccc(-c4ccc(Cl)c(Cl)c4)o3)nc(-c3ccccc3)c21 | 0.272 | -0.277 | 0.428 | -2.62 | -3.09 | -1.87 | -1.06 (inactive) | -0.395 | -0.582 | 0.613 (inactive)
CCCC=C(CCC)[C@@H](NC(=O)c1cccs1)c1ccc(C(F)(F)F)cc1 | -1.43 | 0.203 | -0.809 | -1.41 | -4.35 | 1.34 | -0.229 (inactive) | -0.393 | -1.71 | 1.73 (inactive)
CO[C@H]1O[C@H](CO)[C@@H](OC(=O)Nc2ccccc2)[C@H](OC(=O)Nc2ccccc2)[C@@H]1OC(=O)Nc1ccccc1 | -1.36 | 0.875 | -1.68 | -1.81 | -1.98 | -0.523 | 0.348 (inactive) | -1.07 | 0.0816 | -2.01 (inactive)
